From PubChem BioAssay (Tox21)
Records with an inconclusive call do not appear. Activity calls are given as the source filed them. The call rests on the fitted dose curve; in most records, active means well fitted curve in the direction sought with a large enough effect in the repeat runs; inconclusive means weak or mixed curves; inactive means no such curve, though single readings can be large; an effect the other way counts as inactive or inconclusive.

Assay: qHTS RealTime-Glo MT Cell Viability Assay in HepG2 cells - 24 hour (AID 1224867)
Settings: RealTime-Glo luminescence; series mostly up to 76.8 µM; activity change, negative = cytotoxicity: at the top concentration
Outline: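 HepG2 cells were seeded at 600 cells/well together with NanoLuc luciferase and a cell-permeant prosubstrate, preincubated 5 h at 37 C/5% CO2, then pin-dosed with compounds in DMSO. Nonlytic luminescence from viable cells was read at each time point.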
Further: nearly all actives have a fitted effect of over 50% in size.
On the % scale 0 is the no-effect control and ±100 the full control effect.

Row | Compound | activity change, negative = cytotoxicity
1 | O=C1[C@@H]2[C@H]3CC[C@H](C3)[C@@H]2C(=O)N1CCCCN1CCN(c2ncccn2)CC1 | 2% [at 35.3 µM] (inactive)
2 | Cc1ccc2c(c1)CCCN2 | 1.42% (inactive)
3 | O=C(NC(Cc1cc(=O)[nH]c2ccccc12)C(=O)O)c1ccc(Cl)cc1 (stereo not drawn) | 1.78% [at 35.3 µM] (inactive)
4 | CC(C)(C)C1(CCc2ccc(Cl)cc2)CO1 (stereo not drawn) | -11% (inactive)
5 | CC(C)(O)CCc1ccccc1 | 0.466% (inactive)
6 | Cc1ccc(N(CCO)CCO)cc1 | 0.337% (inactive)
7 | CSCC[C@H](NC(=O)[C@H](Cc1c[nH]c2ccccc12)NC(=O)CCNC(=O)OC(C)(C)C)C(=O)N[C@@H](CC(=O)O)C(=O)N[C@@H](Cc1ccccc1)C(N)=O | 1.37% [at 35.3 µM] (inactive)
8 | O=CNNC=O | 0.836% (inactive)
9 | O=C(O)CO | 1.82% (inactive)
10 | CCOc1ncc(F)c(=O)[nH]1 | 2.06% [at 35.3 µM] (inactive)
11 | O=C(O)CNC(=O)c1ccccc1I | 5.05% [at 35.3 µM] (inactive)
12 | Cc1cc(CCC(=O)OCCOCCOCCOC(=O)CCc2cc(C)c(O)c(C(C)(C)C)c2)cc(C(C)(C)C)c1O | -11.1% (inactive)
13 | Nc1ccn([C@H]2CS[C@@H](CO)O2)c(=O)n1 | 0.0583% (inactive)
14 | CC(C)(C(=O)c1cccnc1)c1cccnc1 | 1.02% [at 35.3 µM] (inactive)
15 | C[C@@H]1C[C@H]2[C@@H]3CCC4=CC(=O)C=C[C@]4(C)[C@@]3(F)[C@@H](O)C[C@]2(C)[C@@]1(O)C(=O)COP(=O)(O)O | -6.73% (inactive)
16 | Cc1ccc(S(=O)(=O)NC(=O)NC2CCCCC2)cc1 | 4.83% [at 35.3 µM] (inactive)
17 | COC(=O)Nc1nc2ccc(C(=O)C3CC3)cc2[nH]1 | -18.7% [at 35.3 µM] (inactive)
18 | O=S(=O)(O)CO | 1.07% (inactive)
19 | FC(F)(F)C(F)(F)C(F)(F)C(F)(F)CCI | 1.56% [at 35.3 µM] (inactive)

Row | Compound | activity change, negative = cytotoxicity
20 | CCCCCCOC(=O)CCCCC | 1.05% (inactive)
21 | O=C(O)CCC(=O)c1ccc(-c2ccccc2)cc1 | 4.35% [at 35.3 µM] (inactive)
22 | CCC(CO)(CO)CO | 0.146% (inactive)
23 | C=CCOC(=O)COCCC(C)C | -0.962% (inactive)
24 | CCOC(=O)C(C)O (stereo not drawn) | 0.493% (inactive)
25 | CCCCCCCC/C=C/C(=O)O | 3.52% [at 35.3 µM] (inactive)
26 | CCCCCCC(CO)CCCC (stereo not drawn) | -5.71% (inactive)
27 | Nc1nc(-c2ccc([N+](=O)[O-])cc2)cs1 | -0.269% (inactive)
28 | COC(OC)OC | 0.391% (inactive)
29 | O=c1[nH]c2cc(C(F)(F)F)c(N3CCOCC3)cc2n(CP(=O)(O)O)c1=O | 0.525% [at 35.3 µM] (inactive)
30 | CCCCCCCCCCCCCCN(C)C | 1.14% [at 15.8 µM] (inactive)
31 | CCC(Cl)CC(Cl)C(Cl)C(Cl)C(Cl)C(C)Cl (stereo not drawn) | -1.2% [at 15.8 µM] (inactive)
32 | CCCCCCCCCCCCCCCC(=O)OCC | 1.02% (inactive)
33 | COc1ccc(CCN(C)CCCN2CCc3cc(OC)c(OC)cc3CC2=O)cc1OC | 2.64% [at 35.3 µM] (inactive)
34 | CCCCC[C@H](O)/C=C/[C@H]1[C@H](O)CC(=O)[C@@H]1C/C=C\CCCC(=O)O | 0.752% [at 35.3 µM] (inactive)
35 | CCCC(=O)OC(=O)CCC | 0.947% (inactive)
36 | CC[C@H]1OC(=O)[C@H](C)[C@@H](O[C@H]2C[C@@](C)(OC)[C@@H](O)[C@H](C)O2)[C@H](C)[C@@H](O[C@@H]2O[C@H](C)C[C@H](N(C)C)[C@H]2O)[C@](C)(O)C[C@@H](C)CN(C)[C@H](C)[C@@H](O)[C@]1(C)O | 1.4% [at 35.3 µM] (inactive)
37 | NC(=O)CCCCC(N)=O | -1.92% (inactive)
38 | CCCCCCCCCCCCCOC(=O)CCSCCC(=O)OCCCCCCCCCCCCC | -1.37% [at 15.8 µM] (inactive)

Assay: qHTS RealTime-Glo MT Cell Viability Assay in HEK293 cells - 32 hour (AID 1224868); further: potency means the concentration at half of the fitted maximal effect; on activity change, negative = cytotoxic: top concentration of the series differs between compounds
Settings: RealTime-Glo luminescence; series mostly up to 76.8 µM; activity change, negative = cytotoxic: at the top concentration
Outline: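 HEK293 cells were seeded at 600 cells/well together with NanoLuc luciferase and cell-permeant prosubstrate, preincubated 5 h at 37 C/5% CO2, then given compound in DMSO by pintool. Luminescence from viable-cell prosubstrate reduction was read repeatedly over 40 h.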

Row | Compound | activity change, negative = cytotoxic | Potency
39 | O=C1[C@@H]2[C@H]3CC[C@H](C3)[C@@H]2C(=O)N1CCCCN1CCN(c2ncccn2)CC1 | -1.24% [at 35.3 µM] (inactive) | –
40 | Cc1ccc2c(c1)CCCN2 | 10.4% (inactive) | –
41 | O=C(NC(Cc1cc(=O)[nH]c2ccccc12)C(=O)O)c1ccc(Cl)cc1 (stereo not drawn) | 2.45% [at 35.3 µM] (inactive) | –
42 | CC(C)(C)C1(CCc2ccc(Cl)cc2)CO1 (stereo not drawn) | -12.5% (inactive) | –
43 | CC(C)(O)CCc1ccccc1 | -7.51% (inactive) | –
44 | Cc1ccc(N(CCO)CCO)cc1 | 0.759% (inactive) | –
45 | CSCC[C@H](NC(=O)[C@H](Cc1c[nH]c2ccccc12)NC(=O)CCNC(=O)OC(C)(C)C)C(=O)N[C@@H](CC(=O)O)C(=O)N[C@@H](Cc1ccccc1)C(N)=O | 1.96% [at 35.3 µM] (inactive) | –
46 | O=CNNC=O | 6.65% (inactive) | –
47 | O=C(O)CO | 0.672% (inactive) | –
48 | CCOc1ncc(F)c(=O)[nH]1 | 1.37% [at 35.3 µM] (inactive) | –
49 | O=C(O)CNC(=O)c1ccccc1I | 8.41% [at 35.3 µM] (inactive) | –
50 | Cc1cc(CCC(=O)OCCOCCOCCOC(=O)CCc2cc(C)c(O)c(C(C)(C)C)c2)cc(C(C)(C)C)c1O | -2.11% (inactive) | –
51 | COc1cc(C(C)=O)ccc1OCCCN1CCC(c2noc3cc(F)ccc23)CC1 | – | 10.7 µM (active)
52 | Nc1ccn([C@H]2CS[C@@H](CO)O2)c(=O)n1 | -4.1% (inactive) | –
53 | CC(C)(C(=O)c1cccnc1)c1cccnc1 | 8% [at 35.3 µM] (inactive) | –
54 | C[C@@H]1C[C@H]2[C@@H]3CCC4=CC(=O)C=C[C@]4(C)[C@@]3(F)[C@@H](O)C[C@]2(C)[C@@]1(O)C(=O)COP(=O)(O)O | -19.7% (inactive) | –
55 | Cc1ccc(S(=O)(=O)NC(=O)NC2CCCCC2)cc1 | 8.88% [at 35.3 µM] (inactive) | –
56 | O=S(=O)(O)CO | -0.566% (inactive) | –

Row | Compound | activity change, negative = cytotoxic | Potency
57 | FC(F)(F)C(F)(F)C(F)(F)C(F)(F)CCI | -6.69% [at 35.3 µM] (inactive) | –
58 | CCCCCCOC(=O)CCCCC | 2.56% (inactive) | –
59 | O=C(O)CCC(=O)c1ccc(-c2ccccc2)cc1 | -0.5% [at 35.3 µM] (inactive) | –
60 | CCC(CO)(CO)CO | 1.47% (inactive) | –
61 | C=CCOC(=O)COCCC(C)C | -0.251% (inactive) | –
62 | CCOC(=O)C(C)O (stereo not drawn) | 18.5% (inactive) | –
63 | CCCCCCCC/C=C/C(=O)O | 9.5% [at 35.3 µM] (inactive) | –
64 | CCCCCCC(CO)CCCC (stereo not drawn) | 0.266% (inactive) | –
65 | Nc1nc(-c2ccc([N+](=O)[O-])cc2)cs1 | -13.7% (inactive) | –
66 | COC(OC)OC | 9.77% (inactive) | –
67 | O=c1[nH]c2cc(C(F)(F)F)c(N3CCOCC3)cc2n(CP(=O)(O)O)c1=O | 4.7% [at 35.3 µM] (inactive) | –
68 | CCCCCCCCCCCCCCN(C)C | -30.2% [at 15.8 µM] (inactive) | –
69 | CCCCCCCCCCCCCCCC(=O)OCC | 15% (inactive) | –
70 | COc1ccc(CCN(C)CCCN2CCc3cc(OC)c(OC)cc3CC2=O)cc1OC | 9.25% [at 35.3 µM] (inactive) | –
71 | CCCCC[C@H](O)/C=C/[C@H]1[C@H](O)CC(=O)[C@@H]1C/C=C\CCCC(=O)O | 13.2% [at 35.3 µM] (inactive) | –
72 | NC(=O)CCCCC(N)=O | 1.57% (inactive) | –
73 | CCCCCCCCCCCCCOC(=O)CCSCCC(=O)OCCCCCCCCCCCCC | -0.356% [at 15.8 µM] (inactive) | –
